The nature of assay [1]: inhibitors of TNFa-induced NFkB p65 translocation, primary screen, imaging, HUVEC, MLSMR starter and 10KST1 sets (AID 438;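 active = inhibition above 20% together with a positive visual image hit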;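 also: compound added about 3h40 before a 20 min TNFalpha stimulation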;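 as to inhibition: signal is the nuclear over cytoplasmic p65 intensity ratio per well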). Conditions: HUVEC TNFa-induced p65 nuclear translocation; cell count: measured here: nuclei count (cytotoxicity indicator), at 2.08 µM unless noted; inhibition: at 2 µM, stronger effect = higher value unless noted.
Assay [2] is described as follows: reduction of polyQ htt aggregates in cells – imaging, exon1htt(103Q)mCFP cells, high-content imaging, primary screen (AID 483;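 active = visual image review flags a hit and inhibition of aggregation exceeds 20%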;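 also: compound exposure lasted 3 days before fixation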;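 as to nuclei count: percent of the per-plate median nuclei count of sample wells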). Conditions: exon1htt(103Q)mCFP cell line, aggregate imaging, at 2 µM; inhibition of aggregation: stronger effect = higher value; nuclei count: measured here: cell count, toxicity.
The nature of assay [3]: endothelial E-selectin expression blockers – imaging, HUVEC, immunofluorescence, MLSMR starter and 10KST1 sets, primary screen (AID 487;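 active = visually confirmed hit in the image check and inhibition above 20%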;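 as to inhibition: signal is fraction of cell area covered by stained E-selectin grains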;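 as to nuclei count: 100% = median nuclei count of all wells on the same plate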). Conditions: HUVEC TNFalpha-induced E-selectin immunofluorescence imaging, at 2 µM; inhibition: stronger effect = higher value; nuclei count: measured here: cell number, toxicity.
A short description of assay [4]: Primary imaging screen for DUSP6 inhibitors that restore phospho-Erk in transfected HeLa cells, chemical complementation (AID 609;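 active = compounds giving at least 50% inhibition in the cell-based MKP-3 phosphatase rescue imaging test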;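 as to inhibition: phospho-Erk level distribution per well compared with pooled transfected vehicle control wells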). Conditions: HeLa MKP-3 transfected, phospho-Erk imaging KS statistic, at 10 µM.
For assay [5], the target named is Dual specificity protein phosphatase 6 (Homo sapiens) (UniProt Q16828). Described as above. Conditions: HeLa MKP-3 transfected, phospho-Erk imaging KS statistic, at 10 µM, stronger effect = higher value.
In assay [6] the target is Voltage-gated potassium channel subunit beta-2 (Rattus norvegicus) (UniProt P62483). In words: inhibitors of rat Kvbeta2 reductase activity – biochemical, NADPH fluorescence, primary screen (AID 622;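 active = fluorescence slope higher than the sample average by over 3 SD, cut at about -0.22 in these data, passing the limit was not always enough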;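 also: slope of raw intensity against log time taken from 70 to 1610 s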). Conditions: recombinant KvBeta, 4-cyanobenzaldehyde reduction, at 10 µM, stronger effect = higher value.
Assay [7] has the same target. In words: enhancers of rat Kvbeta2 NADPH turnover – biochemical, NADPH fluorescence, primary screen (AID 623;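 active = NADPH fluorescence slope more negative than the mean of all samples by about 3 SD, 99.7% confidence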;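 also: fluorescence intensity change per second fitted from 20 to 320 s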). The note with it: Recombinant KvBeta, NADPH fluorescence decrease slope, 10 min; at 10 µM; stronger effect = lower value.
Assay [8] addresses Alpha-2C adrenergic receptor (Homo sapiens) (UniProt P18825). In words: compounds altering alpha2C-coupled GIRK flux – cell-based, HEK293 alpha2C/GIRK1/2, thallium flux, primary screen (AID 624;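 active = fluorescence slope after compound addition differing from the mean of all screened samples at 99.7% confidence, in either direction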;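 also: slope of fluorescence ratio to pre-addition baseline per second over 15 to 24 s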). Conditions: thallium flux BTC fluorescence, at 10 µM, actives lie on both sides.
The nature of assay [9]: inhibitors of larval lipid processing in zebrafish, primary screen, whole organism, PED6 fluorescence, gall bladder and intestine (AID 686;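 active = a full or partial loss of lipid-probe fluorescence in the fish gall bladder, intestine or both, judged by eye; inactive = no fluorescence loss, or compound toxic to the fish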;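 also: larvae 5 to 7 days old with five fish per well; signal comes from phospholipase A2 cleavage of quenched PED6 carried via bile; overnight exposure to compound and PED6 before scoring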). Conditions: Zebrafish larvae PED6 lipid processing, fluorescence scoring.
A short description of assay [10]: loss of swimming-algae plug formation – whole organism, Chlamydomonas reinhardtii, WT vs cilia-less mutant, absorbance, 96-well, primary screen (AID 463189).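 Also: 0% = wild type cc124 cells in DMSO and 100% = ciliumless bld1 mutant cells.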 The note with it: Chlamydomonas reinhardtii gravitaxis, OD600 absorbance, 2 days; at 10 µM; stronger effect = higher value.
A short description of assay [11]: blockers of RIG-like receptor reporter activation – cell-based, Sendai virus stimulus, luciferase, 10K MLSCN set, TLR/RLR signaling modifier project, primary screen (AID 602276;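 active = inhibition at or above 50% at 10 µM; inactive = inhibition below 50%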;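 also: firefly luciferase from ISG56 promoter only with Renilla not read in this screen; 0% = Sendai virus plus DMSO and 100% = medium plus DMSO without virus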). Conditions: HEK293 RL24 IRF3 luciferase reporter, at 10 µM, stronger effect = higher value.
Assay [12] is described as follows: TLR3 IRF3 reporter activation blockers – cell-based, poly I:C stimulus, luciferase, 10K MLSCN set, primary screen (AID 602277;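 active = inhibition of the reporter signal at or above 50%; inactive = inhibition below 50%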). The note with it: HEK293-TLR3 RL24 IRF3 luciferase reporter, at 10 µM, stronger effect = higher value. (In general: Reporter assays use an easily measured gene product as a stand-in for the process of interest.)
Setting [13] is: measured here: cell density z-score.
Where [14] appears, read: measured here: nuclear c-Myc green intensity z-score.
Where [15] appears, read: measured here: nuclear pErk red intensity z-score, stronger effect = higher value.

Several values for one entry are separate records, joined by “and”; a condition that tells them apart may be missing. Identical values can stand only once. Activity calls are given as the source filed them.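 The calls were made as follows, unless noted: active = inhibition at or above 50% relative to wild type and mutant plate controls; inactive = inhibition below 50%.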

As usually defined, the inhibition is the relative decrease from the control value, in per cent.

Sequence of Voltage-gated potassium channel subunit beta-2 (Rattus norvegicus) (P62483 whole entry, looked up): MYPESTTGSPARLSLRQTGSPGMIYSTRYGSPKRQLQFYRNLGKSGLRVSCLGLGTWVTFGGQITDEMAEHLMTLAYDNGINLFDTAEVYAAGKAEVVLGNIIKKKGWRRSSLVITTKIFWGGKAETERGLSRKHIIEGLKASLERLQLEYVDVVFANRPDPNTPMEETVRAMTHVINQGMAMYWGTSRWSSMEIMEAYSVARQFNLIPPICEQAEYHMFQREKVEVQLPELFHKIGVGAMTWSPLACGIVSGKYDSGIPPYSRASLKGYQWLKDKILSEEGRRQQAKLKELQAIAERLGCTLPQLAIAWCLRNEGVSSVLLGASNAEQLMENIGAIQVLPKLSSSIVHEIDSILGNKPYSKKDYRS
Sequence of Alpha-2C adrenergic receptor (Homo sapiens) (P18825 whole entry, looked up): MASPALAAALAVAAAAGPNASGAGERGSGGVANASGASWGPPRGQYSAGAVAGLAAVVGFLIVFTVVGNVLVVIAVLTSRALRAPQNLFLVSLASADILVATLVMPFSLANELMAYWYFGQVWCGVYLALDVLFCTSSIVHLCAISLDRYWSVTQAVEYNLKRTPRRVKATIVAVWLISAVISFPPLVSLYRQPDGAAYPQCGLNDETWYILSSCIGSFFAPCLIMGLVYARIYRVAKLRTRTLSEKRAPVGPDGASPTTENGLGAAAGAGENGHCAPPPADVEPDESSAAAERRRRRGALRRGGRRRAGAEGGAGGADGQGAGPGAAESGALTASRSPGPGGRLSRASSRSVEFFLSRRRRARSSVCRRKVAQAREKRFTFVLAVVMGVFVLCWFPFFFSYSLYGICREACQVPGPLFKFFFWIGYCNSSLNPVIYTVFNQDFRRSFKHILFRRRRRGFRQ
Sequence of Dual specificity protein phosphatase 6 (Homo sapiens) (Q16828 whole entry, looked up): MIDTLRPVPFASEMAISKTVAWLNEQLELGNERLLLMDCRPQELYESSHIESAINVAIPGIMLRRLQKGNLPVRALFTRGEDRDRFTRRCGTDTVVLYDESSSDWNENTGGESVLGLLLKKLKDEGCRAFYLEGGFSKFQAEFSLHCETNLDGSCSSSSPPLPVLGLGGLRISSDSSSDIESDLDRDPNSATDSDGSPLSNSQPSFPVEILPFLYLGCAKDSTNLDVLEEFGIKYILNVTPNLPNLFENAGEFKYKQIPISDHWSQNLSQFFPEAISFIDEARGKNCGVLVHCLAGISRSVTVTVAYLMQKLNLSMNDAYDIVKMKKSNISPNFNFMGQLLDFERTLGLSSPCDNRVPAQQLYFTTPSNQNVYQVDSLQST

Compound `NCC(CC(=O)O)c1ccc(Cl)cc1` (stereo not drawn) yielded a cell count in assay [1] of 601. Also, the inhibition was -13.8% (inactive) in [1]; -102% (inactive) in assay [3]; 9.37% (inactive) in assay [5]; -1.51% (inactive) and 3.49% (inactive) in [10]; 13.4% (inactive) in assay [11]; 26.4% (inactive) in [12]. For the same compound, in [2], the inhibition of aggregation was -0.4% (inactive). Also, the nuclei count in assay [2] was found to be 95.6%; in assay [3] it was 112%. Besides, the z-score was -0.759 in assay [4] (setting [13]), 1.88 in assay [4] (setting [14]) and 0.491 in assay [4] (setting [15]). In assay [6], the fluorescence slope is -0.448 (inactive). Also, the NADPH fluorescence slope in [7] is -4.9e-05 (inactive). Moreover, the slope in assay [8] was 0.00441 (inactive). Further, in assay [9], the compound was called inactive.

`Clc1ccc(COC(Cn2ccnc2)c2ccc(Cl)cc2Cl)cc1` (stereo not drawn) registered a cell count in assay [1] of 571. The inhibition is -2% [at 2 µM, stronger effect = higher value, 0% TNFa-plus-vehicle, 100% no-TNFa wells] (inactive) in [1]; -14.8% (inactive) in assay [3]; 13.3% [cells stimulated with TPA for 15 min] (inactive) in assay [5]; 41.7% (inactive) in assay [10]; 22.8% (inactive) in [11]; 32.2% (inactive) in assay [12]. For the same compound, in assay [2], the inhibition of aggregation was -19.8% (inactive). Further, the nuclei count in assay [2] stood at 61.4%; in assay [3], 106%. The z-score in [4] (measured here: cell density z-score, cells stimulated with TPA for 15 min) is 0.542; in [4] (measured here: nuclear c-Myc green intensity z-score, cells stimulated with TPA for 15 min) it was 1.67; in [4] (measured here: nuclear pErk red intensity z-score, stronger effect = higher value, cells stimulated with TPA for 15 min) it was -0.914. For the same compound, the fluorescence slope in assay [6] is -0.51 (inactive). In addition, the NADPH fluorescence slope in [7] was 4.6e-06 (inactive). The slope in assay [8] was 0.00388 (inactive). The outcome in assay [9] is “inactive; toxic [screened at 20 µM (by protocol)]”.

In the case of `c1ccc2c(c1)[nH]c1cnccc12`, the cell count in [1] is 584. The inhibition in [1] was -5.4% (inactive); in [3], -52.4% (inactive); in [5] it was -10.4% (inactive); in assay [10], 6.75% (inactive); in assay [11] it was 2.27% (inactive); in assay [12], 16.3% (inactive). Also, the inhibition of aggregation in [2] was -8.3% (inactive). Moreover, the results for the nuclei count in assay [2] and in assay [3] were 86.9% and 113%, respectively. In addition, the figures for the z-score in [4] (setting [13]), in assay [4] (setting [14]) and in [4] (setting [15]) were 0.863, -0.369 and 0.512, respectively. Moreover, in assay [6], the fluorescence slope is -0.166 (active). Besides, the NADPH fluorescence slope in assay [7] is 2.2e-05 (inactive). In assay [8], the slope was 0.00469 (inactive). Further, the compound was classed as inactive in assay [9].

As for `O=c1[nH]c2ccccc2n1C1CCN(CCCC(c2ccc(F)cc2)c2ccc(F)cc2)CC1`, the cell count in [1] worked out at 544. For the same compound, the inhibition in [1] was -2.2% (inactive); in assay [3], -26.6% (inactive); in assay [5], 5.42% (inactive); in assay [10], -5.72% (inactive) and -16.1% (inactive); in assay [11], 18.5% (inactive); in assay [12] it was 10.5% (inactive). Further, the nuclei count in [3] came to 108%. In addition, the values for the z-score in assay [4] (setting [13]), in assay [4] (setting [14]) and in assay [4] (setting [15]) were -0.698, 0.151 and -0.248, respectively. Also, the fluorescence slope in assay [6] was -0.556 (inactive). Further, in assay [7], the NADPH fluorescence slope was -6.4e-05 (inactive). Further, the slope in assay [8] is 0.00493 (inactive). Moreover, the compound was classed as inactive in assay [9].

In turn, `C[C@H]1CCC/C=C/C2C[C@H](O)CC2[C@H](O)/C=C/C(=O)O1` (stereo partly drawn) showed a cell count in [1] of 647. For the same compound, the inhibition in assay [1] is 83.2% (active); in [3] it was 94.9% (active); in [5] it was 23.4% (inactive); in [10] it was 155% (active); in assay [11], -44.8% (inactive); in assay [12] it was 83% (active). The inhibition of aggregation in [2] was -436% (inactive). In addition, the nuclei count in [2] came to 0.6%; in [3], 120%. The z-score in [4] (setting [13]) is -0.283; in assay [4] (setting [14]) it was 0.495; in assay [4] (setting [15]), -0.185. For the same compound, the fluorescence slope in assay [6] is -0.473 (inactive). For the same compound, the NADPH fluorescence slope in assay [7] is -3.1e-05 (inactive). In [8], the slope is 0.00536 (inactive). The outcome in assay [9] is “inactive; toxic”.

The values are drawn from PubChem BioAssay.
